# Test results reported in PubChem BioAssay (NCI).
# Compounds without any hit were thinned out: in the full panel of roughly 79,000, 15% have a hit. Unmarked numbers belong to inactive results. Active and inactive are the calls of the source. No stated cut-off is given here; in the data, active means growth inhibition above about 70%; inactive means the rest.
# Key:
# [1] = NCI Yeast Anticancer Drug Screen. Data for the rad50 strain (AID 155);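 further: 0% = growth of vehicle-only cultures of the same strain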; details: S. cerevisiae rad50 strain growth inhibition, stronger effect = higher value
# In short: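 Genetically altered yeast (DNA repair pathway); compound treatment; growth inhibition vs vehicle ctrl.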
# [2] = NCI Yeast Anticancer Drug Screen. Data for the mec2-1 strain (AID 157); details: S. cerevisiae mec2-1 strain, stronger effect = higher value
# In short: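 Compounds were applied to mec2-1 yeast cells. Their growth was then compared with that of vehicle-treated cultures to give growth inhibition.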
# [3] = NCI Yeast Anticancer Drug Screen. Data for the sgs1 mgt1 strain (AID 161);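 further: 0% = growth of cultures given vehicle only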; details: S. cerevisiae sgs1 mgt1 strain, stronger effect = higher value
# In short: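 Compounds are added to genetically altered yeast, and growth is compared with cultures given vehicle alone to give percent inhibition.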
# [4] = NCI Yeast Anticancer Drug Screen. Data for the cln2 rad14 strain (AID 165);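 further: 0% = growth equal to vehicle treated cultures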; details: S. cerevisiae cln2 rad14 strain, stronger effect = higher value
# In short: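 Strain: cln2 rad14 yeast, altered in cell cycle control and DNA damage repair. Read-out: growth inhibition vs vehicle.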
# [5] = NCI Yeast Anticancer Drug Screen. Data for the bub3 strain (AID 167); details: S. cerevisiae bub3 mutant strain, stronger effect = higher value
# In short: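 Yeast carrying a defined mutation is treated with each compound, and growth is compared with that of vehicle-exposed cells to give inhibition.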
# [6] = NCI Yeast Anticancer Drug Screen. Data for the mlh1 rad18 strain (AID 175); details: S. cerevisiae mlh1 rad18 strain growth inhibition, stronger effect = higher value
# In short: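 A repair-deficient yeast strain is exposed to test compound, and growth is scored relative to vehicle-treated controls.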
# [7] = at 5.0 µM (retest, dose inferred, filed as 0.5)
# [8] = at 50.0 µM (retest, dose inferred, filed as 5.0)
Compound,"growth inhibition [1, 7]","growth inhibition [1, 8]",growth inhibition ([1]; at 50.0 µM),"growth inhibition [2, 7]","growth inhibition [2, 8]",growth inhibition ([2]; at 50.0 µM),"growth inhibition [3, 7]","growth inhibition [3, 8]",growth inhibition ([3]; at 50.0 µM),"growth inhibition [4, 7]","growth inhibition [4, 8]",growth inhibition ([4]; at 50.0 µM),"growth inhibition [5, 7]","growth inhibition [5, 8]",growth inhibition ([5]; at 50.0 µM),"growth inhibition [6, 7]","growth inhibition [6, 8]",growth inhibition ([6]; at 50.0 µM)
O=C(C[P+](c1ccccc1)(c1ccccc1)c1ccccc1)c1ccc(Br)cc1,67%,96% (active),98.8% (active),53%,98% (active),97.4% (active),82% (active),99% (active),96.8% (active),22%,96% (active),95.9% (active),62%,97% (active),97.7% (active),69%,97% (active),96% (active)
CCOC(=O)/C(=C\c1ccc([N+](=O)[O-])cc1)C(C)=O,46%,99% (active),92.8% (active),39%,99% (active),94.7% (active),25%,98% (active),92.5% (active),17%,98% (active),87.1% (active),40%,99% (active),92.4% (active),30%,99% (active),91.8% (active)
c1cnc2ccc3c4cccnc4ccc3c2c1,12%,95% (active),96.8% (active),0%,75% (active),75% (active),7%,81% (active),61.3%,-17%,67%,59.5%,2%,66%,75.8% (active),1%,89% (active),80.4% (active)
CSc1ccc(C(=O)C(=O)c2ccc(SC)s2)s1,14%,11%,26.6%,-15%,-8%,39.5%,14%,14%,73.8% (active),0%,37%,76.7% (active),-2%,9%,48.7%,4%,2%,-1.7%
O=C1c2ccc3ccccc3c2CCC1[n+]1ccc2ccccc2c1 (configuration not stated),1%,57%,53.4%,11%,76% (active),77.3% (active),7%,79% (active),70.7% (active),-5%,29%,83.6% (active),-4%,63%,71% (active),15%,85% (active),69.5%
O=C1c2cc([N+](=O)[O-])cc3cc([N+](=O)[O-])cc(c23)C(=O)N1CCCNCCNCCCN1C(=O)c2cc([N+](=O)[O-])cc3cc([N+](=O)[O-])cc(c23)C1=O,85% (active),93% (active),61%,32%,96% (active),77.4% (active),93% (active),94% (active),80.9% (active),22%,92% (active),83% (active),9%,95% (active),83.7% (active),66%,91% (active),77.3% (active)
CC(C)(C)c1cc(Cl)c(O)c(Cc2cc(C(C)(C)C)cc(Cl)c2O)c1,5%,67%,67%,36%,78% (active),72.2% (active),-4%,84% (active),82.5% (active),14%,79% (active),82% (active),9%,76% (active),62.5%,52%,85% (active),70.5% (active)
Oc1ccc(O)c(C2CCCCC2)c1,30%,94% (active),96.7% (active),62%,99% (active),89.7% (active),46%,99% (active),78.2% (active),46%,94% (active),50.4%,51%,99% (active),89% (active),83% (active),99% (active),94.8% (active)
c1ccc(COc2ccc(C[P+](c3ccccc3)(c3ccccc3)c3ccccc3)cc2)cc1,97% (active),100% (active),99.3% (active),98% (active),100% (active),99.5% (active),99% (active),100% (active),99.7% (active),98% (active),98% (active),99.6% (active),99% (active),99% (active),99.5% (active),99% (active),99% (active),99.3% (active)
CC1(CCC(=O)O)c2ccc3ccccc3c2Oc2c1ccc1ccccc21,79% (active),94% (active),93.8% (active),92% (active),94% (active),96.2% (active),81% (active),94% (active),96% (active),77% (active),95% (active),94.9% (active),51%,92% (active),95.9% (active),84% (active),92% (active),94.8% (active)
Fc1ccc(NC2=NCCN=C(Nc3ccc(F)cc3)SS2)cc1,0%,70% (active),85% (active),6%,66%,86.5% (active),4%,69%,86% (active),-9%,77% (active),69.8%,6%,76% (active),88% (active),29%,85% (active),80.8% (active)
CCCCCCCCCCCc1nnc(N)o1,28%,91% (active),96.7% (active),11%,92% (active),96.2% (active),1%,89% (active),95.2% (active),35%,92% (active),93.3% (active),-10%,99% (active),95.1% (active),7%,94% (active),96.8% (active)
CC/C(=C\c1cccc(OC)c1)c1ccncc1,17%,84% (active),94.7% (active),12%,92% (active),94.2% (active),40%,91% (active),95.3% (active),14%,81% (active),90.3% (active),35%,89% (active),94.8% (active),32%,87% (active),93.9% (active)
COc1ccc2c(c1)C(Br)CCC(Br)C2=O (configuration not stated),-20%,2%,47.6%,-48%,-18%,56.2%,-17%,26%,80.3% (active),13%,39%,33.5%,-36%,51%,88.7% (active),-20%,34%,91.8% (active)
Nn1c2ccccc2c2ccccc21,-106%,-52%,35%,-44%,-53%,11.8%,-32%,-25%,8.1%,-54%,-77%,12%,-72%,-80%,-6%,-78%,6%,75.1% (active)
CN1C(=O)CCC2[C@@H]3CC=C4C[C@@H](O)CC[C@]4(C)C3CC[C@@]21C (some centres not stated),-3%,27%,16.4%,0%,11%,0.3%,1%,59%,69.8%,10%,13%,28.8%,22%,66%,57.7%,-7%,16%,70.8% (active)
CCN(CC)CCOC(=O)Nc1cc(Cl)cc(Cl)c1,50%,68%,71% (active),37%,60%,47.1%,52%,87% (active),68.5%,36%,62%,58.2%,47%,69%,61.2%,59%,86% (active),54.8%
O=C1C=CC(=O)c2c(O)c(N3CCC[C@@H]3CO)c(Cl)c(O)c21,20%,65%,30.1%,30%,64%,41.5%,25%,52%,51.2%,19%,36%,30.2%,21%,29%,72.2% (active),26%,71% (active),4.25%
CCOC(=O)/C(=C\c1cccc(OC)c1)C(C)=O,-5%,90% (active),90.2% (active),-5%,96% (active),91.7% (active),-11%,93% (active),90% (active),-14%,86% (active),84.3% (active),23%,95% (active),88.3% (active),-16%,95% (active),88.3% (active)
